Assay outcomes (PubChem BioAssay)
D3 antag: blocks the human D3 dopamine receptor; P35462; D3R cells, DiscoveRx beta-arrestin luminescence, antagonist mode; active compounds read low; max response, negative = inhibition, %; 360,000 compounds, 2.5% hits; in the data active = max response below about -50%; inconclusive = no clear call, values can overlap the other calls; note: % is set by controls: 0 for no effect and ±100 for the full control effect
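Cells expressing the human receptor were seeded at 1500 cells/well, incubated overnight at 37 degrees C in 5% CO2, then exposed to library compounds with dopamine controls for 90 minutes at 37 degrees C before luminescent detection.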
D1 antagonist: antagonists of human D1 dopamine receptor; activity change, negative = inhibition, % at 10 µM; HEK293 TREx D1 cells, calcium flux, dopamine EC80; active compounds read low; 360,000 compounds, 3.2% hits; P21728; AID 504652; in the data active = activity change below about -30%; note: % is set by controls: 0 for no effect and ±100 for the full control effect
Target sequence (P21728 whole entry, looked up): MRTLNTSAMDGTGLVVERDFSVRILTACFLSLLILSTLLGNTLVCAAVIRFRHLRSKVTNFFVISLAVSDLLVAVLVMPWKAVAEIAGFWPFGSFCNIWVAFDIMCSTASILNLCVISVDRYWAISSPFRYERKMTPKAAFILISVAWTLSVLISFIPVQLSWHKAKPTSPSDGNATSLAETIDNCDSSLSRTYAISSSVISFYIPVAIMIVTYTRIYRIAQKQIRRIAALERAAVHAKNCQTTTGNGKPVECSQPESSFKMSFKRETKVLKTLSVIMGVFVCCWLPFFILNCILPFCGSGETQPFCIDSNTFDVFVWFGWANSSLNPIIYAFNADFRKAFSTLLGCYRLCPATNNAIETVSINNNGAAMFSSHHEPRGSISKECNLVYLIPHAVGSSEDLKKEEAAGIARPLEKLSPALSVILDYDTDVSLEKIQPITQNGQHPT
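After overnight tetracycline induction at 30 C, force-coupled D1 HEK293 cells took up a no-wash calcium dye at room temperature. Compounds were added and monitored 180 s, and the response to EC80 dopamine was then recorded.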
D1 ag: activates the human D1 dopamine receptor | 360,000 compounds, 1% hits | P21728 | HEK293 T-REx D1 cells, calcium flux, agonist mode | activation, % at 2 µM; in the data active = activation above about 30%; note: 0% is about no effect
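Agonism was scored from calcium flux recorded over 180 s (1 read/s) after pintool compound addition, following a 10-cycle baseline. Cells were inducible force-coupled HEK293 TREx D1, plated overnight at 30 C and loaded with no-wash calcium dye.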
D3 ag: activates the human D3 dopamine receptor; P35462; D3R DiscoveRx beta-arrestin cells, luminescence, 90 min; max activation, %; 410,000 compounds, 0.58% hits; AID 652048; in the data active = max activation above about 30%; note: 0% is about no effect
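Agonist-mode cell screen: cells plated at 1500/well and incubated overnight at 37 °C, then exposed to library compounds for 90 min at 37 °C. Detection reagent was added for 30–60 min at room temperature, and luminescence was read.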
D1 potentiator: potentiators of human D1 dopamine receptor | P21728 | HEK293 TREx D1 cells, calcium flux, dopamine EC20 potentiation | potentiation, % at 10 µM | 360,000 compounds, 0.036% hits | AID 504651; in the data active = potentiation above about 30%; note: 0% is about no effect
* = called active by the depositor; u = inconclusive; x = not tested or not shown; ! = a repeat was not active. This is a sample that favours compounds with a hit; in the whole collection about 6.1% have one here.

SMILES	D3 antag	D1 antagonist	D1 ag	D3 ag	D1 potentiator
CCC(=O)N1CCc2cc(Br)cc(S(=O)(=O)N3CCCCCC3)c21	-64*	3	-1	3	-3
CCCCNC(=O)c1onc(CSc2ccc(C)c(C)c2)c1C(=O)O	-3	-32*	1	-4	-1
COc1cnc(-c2ccccn2)nc1N(C)c1ccccc1	-68*	-5	6	-22	10
COCCCNC(=O)CSc1nc2nc(C)c(Cc3ccccc3Cl)c(C)n2n1	x	-7	0	0	0
O=C(CC(=O)N/N=C/c1ccc(Cl)cc1Cl)NCc1ccccc1	0	0	2	0	2
COc1ccc(-n2ncc(S(=O)(=O)c3ccccc3)c2-c2ccc(Cl)cc2)cc1	22	-44*	10	-1	-4
CCOc1cccc(CC(=O)N2CCc3c([nH]c4ccccc34)C2c2ccccc2)c1OCC (stereo unspecified)	x	13	1	3	0
Cc1ccc(NC(=O)Nc2cccc([N+](=O)[O-])c2)cc1F	-19	-57*	32*	-4	-6
CCN(CC)C(=O)Cn1c(SCC(=O)Nc2ccc(C)c(C)c2)nc2ccccc21	x	7	8	-7	2
O=c1c2ccccc2c2ccccc2c(=O)n1Cc1cccnc1	-108*	-22	0	-9	-7
COC(=O)c1ccccc1NC(=O)CSc1nc(-c2ccccc2)cc(C(F)(F)F)n1	x	-42*	4	0	-7
O=C(O)Cc1cc(F)c(S(=O)(=O)N2CCN(S(=O)(=O)c3ccc4c(c3)OCCO4)CC2)cc1F	x	-42*	0	x	3
C=CCc1cc(OC)ccc1OCCN(C)Cc1ccccc1	-59*	12	8	-26	-5
CN(C)S(=O)(=O)c1cccc(NC(=O)COC(=O)CCC(=O)c2cccs2)c1	-8	-34*	5	-3	-1
CN(C)c1ccc(C(CNS(=O)(=O)c2ccc(Br)cc2)N2CCOCC2)cc1 (stereo unspecified)	x	-4	2	-5	3
O=S(=O)(Nc1cccnc1)c1cccc(C(F)(F)F)c1	-12	-2	0	-9	-1
COCCCNC(=S)NC1CC2CCC(C1)N2Cc1ccccc1 (stereo unspecified)	-60*	-2	2	-19	0
O=C(CCN1C(=O)c2ccccc2Sc2ncccc21)Nc1ccc(F)cc1	x	18	2	-19	3
CCCc1nnc(SCC(=O)N(CC)CC)n1CC1CCCO1 (stereo unspecified)	28	-5	3	8	-2
Nc1nc(CN2CCN(c3ccccc3)CC2)nc(Nc2ccc(Cl)cc2)n1	2	-40*	1	-5	-6
COc1ccccc1CN1C2CCCC1CC(NC(=O)/C=C/c1ccccc1)C2 (stereo unspecified)	-65*	-12	0	-16	3
COc1ccccc1OCCNC(=O)c1ccccc1C	-21	3	3	-14	-2
COC(=O)c1ccc(N)c(CS(=O)(=O)c2ccc(Cl)cc2)c1	17	-4	0	2	-3
Cc1ccc(NC(=O)Cc2ccc(-n3c(C)nc4cccnc43)cc2)c(Cl)c1	x	-16	8	-2	2
Cn1c(=O)oc2cc(S(=O)(=O)N3CCC(C(=O)NCC4COc5ccccc5O4)CC3)ccc21 (stereo unspecified)	3	-35*	1	1	-7
SMILES	D3 antag	D1 antagonist	D1 ag	D3 ag	D1 potentiator
CCC(=O)NC1=C(NC(C)c2ccccc2)C(=O)c2ccccc2C1=O (stereo unspecified)	-16	5	3	1	5
O=C(NCCCc1nc2ccccc2n1Cc1ccc(Cl)cc1)c1ccco1	x	-31*	81*	-11	-2
COc1ccc(S(=O)(=O)N2CCC(C(=O)NCc3ccc(C)cc3)CC2)cc1	13	16	0	1	1
COc1ccc(-n2nc(C(=O)N3CCN(c4cccc(C)c4C)CC3)c3c4ccccc4n(C)c3c2=O)cc1Cl	x	-1	-1	-8	2
COc1ccc(S(=O)(=O)Nc2ccc3c(c2)sc(=O)n3C)cc1Cl	x	-18	10	-4	0
S=c1[nH]nc(-c2cccnc2)n1/N=C/c1cccs1	-111*	5	1	3	-7
COC(=O)c1ccc(NC(=O)CC2C(=O)N(c3cccc(C)c3)C(=O)N2C2CCCC2)cc1 (stereo unspecified)	x	-11	0	-14	-2
CN(C)C(=S)Nc1nc2ccccc2s1	2	-30*	2	-2	-4
Cc1ccc(CN2C(=O)C(=O)c3cc(C)ccc32)cc1	-54*	x	x	-11	x
O=C1C2CCCCN2C(=O)N1CCN1CCN(c2ccc([N+](=O)[O-])cc2)CC1 (stereo unspecified)	0	-33*	7	-15	6
CCOc1ccc(C(=O)NCc2ccc3c(c2)CCN3C(=O)c2ccc(C)cc2)cc1OCC	x	-66*	5	-26	-6
COc1ccc(NC(=O)CSc2nnc(Cc3cccn3C)n2-c2ccc(F)cc2)cc1OC	14	-45*	0	-1	-4
CCOCc1c(C(=O)Nc2ccc3nc(N4CCOCC4)sc3c2)oc2ccccc12	60	-32*	0	1	-8
COc1ccc(N2CC(NC(=O)C(c3ccccc3)c3ccccc3)CC2=O)cc1OC (stereo unspecified)	x	x	-4	2	1
Nc1nn(-c2ccccc2)nc1C(=O)OCc1ccccc1Br	x	2	1	3	-2
O=C(CC1N=C2c3ccccc3N=C(SCc3cccc(F)c3)N2C1=O)NCc1ccc2c(c1)OCO2 (stereo unspecified)	x	-4	3	-24	-2
CCOC(=O)c1c(C)n(C)c2ccc(OCC(O)CN3CCCCCC3)cc12 (stereo unspecified)	u	6	1	-9	x
Cc1ccc(CNC(=O)c2cccc(-n3cnc4cccnc43)c2)cc1	x	-5	-2	-3	-3
COc1ccc(CN2CCN(C(=O)c3ccco3)CC2)c(OC)c1OC	9	x	x	43*	x
COc1ccc(N(Cc2cccs2)C(=O)c2ccc(C(C)(C)C)cc2)cc1	x	2	14	-22	-1
CN1CCN(c2ccc(-c3nc(-c4ccccc4)no3)cc2[N+](=O)[O-])CC1	x	-38*	6	-17	-3
CC(CN1CCCC1)OC(=O)c1ccc(Br)cc1 (stereo unspecified)	-67*	-1	1	-20	-5
Cc1ccc(S(=O)(=O)Nc2cc(Br)cc3cccnc23)cc1	x	3	1	x	8
COC(=O)c1sccc1NC(=O)NC1CCCCC1	-51*	20	1	7	-2
CCCCCC[n+]1c(-c2ccccc2)csc1Nc1ccccc1	-5	-82*	1	-11	1
Oc1ccccc1C1Nc2cccc3cccc(c23)N1	-7	-22	2	2	-4
